# From PubChem BioAssay (NCATS)
# Inconclusive results are not listed. Activity calls are given as the source filed them. Calls come from the whole dose curve; as a rule, active = well fitted curve in the direction sought with a large enough effect; inconclusive = small, poorly fitted or top-dose-only effect, or another doubt; inactive = no such curve, though single readings can be large; an effect the other way counts as inactive or inconclusive.
# Key:
# [1] = qHTS to identify inhibitors of the type 1 interferon - major histocompatibility complex class I in skeletal muscle: primary screen against the NCATS Mechanism Interrogation Plate v5.0 (MIPE) Libary (AID 1347411); details: iHSKM cells + IFN-b, HiBiT-tagged MHC-I luminescence, 24 h; series mostly up to 45.8 µM
# In short: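 HLA-B HiBit myoblasts, dexamethasone-free medium + 4 ng/ml IFN-b, 24 h compound, 11-pt 1:3 from 46 uM final. Readout: Nano-Glo HiBiT lytic luminescence after 10 min lysis, RT.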
# [2] = target: Calcium and integrin-binding protein 1 (Homo sapiens) (UniProt Q99828); experiment: Primary qHTS for Identification of Calcium Integrin Binding Protein 1 (CIB1) Competitor (AID 1508620); details: CIB1-GST / FITC-alphaIIb peptide fluorescence polarization; series mostly up to 114 µM
# Sequence of Calcium and integrin-binding protein 1 (Homo sapiens) (Q99828 whole entry, looked up): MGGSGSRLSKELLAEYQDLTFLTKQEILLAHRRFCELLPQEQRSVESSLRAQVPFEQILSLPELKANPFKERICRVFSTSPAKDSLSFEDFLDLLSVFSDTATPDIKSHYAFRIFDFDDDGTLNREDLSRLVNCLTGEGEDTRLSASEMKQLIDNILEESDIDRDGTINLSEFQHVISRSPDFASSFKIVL
# In short: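 Fluorescence polarization competition: CIB1-GST (1 uM final) preincubated with compound 15 min at room temperature, then FITC-labeled alphaIIb peptide (100 nM final) added for another 15 min. Polarization read at Ex 480/Em 540.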
# [3] = qHTS for Inflammasome Signaling Inhibitors: IL-1-beta AlphaLISA screen against the NCATS CANVASS Library (AID 1347379); details: THP-1 LPS/ATP, IL-1B AlphaLISA secretion, 16 h
# In short: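 THP-1, 1 hr compound pre-incubation, then LPS 250 ng/mL + ATP 1.25 mM (final); 16 hr total with compound; IL-1B AlphaLISA, ex 680/em 615 nm; 11-point qHTS, up to 57.5 uM final.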
# [4] = Inflammasome Signaling qHTS Counterscreen: IL-1-beta AlphaLISA counterscreen against the NCATS CANVASS Library (AID 1347381); details: Purified IL-1beta AlphaLISA signal interference counterscreen; series mostly up to 57.5 µM
# In short: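 Here, no cellular stimulation occurs; compounds in an 11-point series meet 4 pg purified IL-1-beta directly. Bead-based AlphaLISA detection follows (1 h acceptor/antibody, then 30 min donor, dark, room temperature), with excitation at 680 nm.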
# [5] = qHTS assay for small molecule disruptors of mitochondrial membrane potential screened against the NCATS CANVASS Library (AID 1347389); details: HepG2 mitochondrial membrane potential, m-MPI red/green ratio, 1.5 h
# In short: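 Red/green fluorescence ratio read-out: J-aggregates ex 540/em 590 nm, monomers ex 490/em 535 nm. HepG2, 1 hr compound treatment, then 30 min Mito-MPS dye at 37C. 11-pt qHTS concentration series.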
# [6] = Secretion counterscreen for inhibitors of the SERCaMP assay screened against the NCATS CANVASS Library (AID 1347390); details: SH-SY5Y constitutive GLuc secretion, luminescence, 20 h
# In short: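 Counterscreen for secretory-pathway interference: after 4 h attachment, SH-SY5Y-GLuc cells were exposed 20 hours to compounds (final 0.001 - 77 uM), then coelenterazine added and GLuc luminescence recorded; Brefeldin A served as control.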
# [7] = qHTS for activators of Nrf2/ARE signaling pathway screened against the NCATS CANVASS Library (AID 1347391); details: ARE-bla HepG2, beta-lactamase reporter, 16 h
# In short: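 HepG2 ARE-bla; cpd 11-pt qHTS, 16 h 37C/5% CO2; CCF4 substrate 2 h RT; read ex 405 / em 460 + 530 nm. Viability by CellTiter-Glo luminescence, 30 min RT.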
# [8] = qHTS for inhibitors of ER calcium dysfunction: SERCaMP assay screened against the NCATS CANVASS Library (AID 1347393); details: SH-SY5Y GLuc-SERCaMP (Gaussia luciferase released on ER calcium loss) secretion, thapsigargin, luminescence
# In short: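 qHTS in SH-SY5Y reporter cells: 16 h compound pretreatment, 4 h thapsigargin, then secreted Gaussia luciferase measured by luminescence.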
# [9] = Vero-766 cells viability qHTS against the NCATS CANVASS Library: Counterscreen for Zika virus inhibition assay (AID 1347394); details: Vero 766 viability, CellTiter-Glo luminescence, 72 h
# In short: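 CellTiter Glo luminescence measured cytotoxicity after 72 h at 37C in uninfected Vero 766 cells, plated at 1000 cells/well. Compounds were applied in an 11-point series. Wells without cells defined 100% inhibition.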
# [10] = qHTS for inhibitors of Wild type Zika virus screened against the NCATS CANVASS Library (AID 1347396); details: Vero cells, Zika virus CPE, CellTiter-Glo, 72 h; series mostly up to 45.9 µM
# In short: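 Vero 766 cells, 1000/well, o/n attach; cpds pin-transferred (11-pt qHTS); WT Zika added; 72 h, 37C, 5% CO2; CellTiter Glo lumi. Uninfected + vehicle = 100% inhibition.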
# [11] = Viability qHTS for inhibitors of the SERCaMP assay screened against the NCATS CANVASS Library (AID 1347400); details: SH-SY5Y SERCaMP cells viability, CellTiter-Glo, 48 h
# In short: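 CellTiter-Glo luminescence readout after 48 h compound exposure (11-pnt qHTS series) of SH-SY5Y-GLuc SERCaMP MJH297 cells seeded at 1000 cells/well; bortezomib positive control.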
# [12] = Redox Reaction Profiling qHTS: Assay Interference Panel against the NCATS CANVASS Library (AID 1347401); details: resazurin-DTT redox cycling, fluorescence, 15 min; series mostly up to 57.1 µM
# In short: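 Quantitative HTS over an 11-point series was run in HEPES pH 7.3 with 50 mM NaCl, 200 uM DTT and 5 uM resazurin. Initial and 15-min resorufin fluorescence readings were taken.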
# [13] = qHTS to identify inhibitors of the type 1 interferon - major histocompatibility complex class I in skeletal muscle: primary screen against the NCATS Pharmaceutical Collection (AID 1347407); details: human skeletal muscle cells, IFN-b-induced MHC-I HiBiT luminescence, 24 h; series mostly up to 45.9 µM
# In short: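 Compounds […] were added to CRISPR-engineered HLA-B-HiBiT C25cl48 human myoblasts with 4.0 ng/ml IFN-beta. After 24 hrs at 37 C, cells were lysed and HiBiT luminescence measured.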
# [14] = target: Protein phosphatase 1D (Homo sapiens) (UniProt O15297); experiment: RapidFire Mass Spectrometry qHTS Assay for Modulators of WT P53-Induced Phosphatase 1 (WIP1) (AID 1347424); details: WIP1 dephosphorylation of phosphopeptide, RapidFire MS; series mostly up to 63 µM
# Sequence of Protein phosphatase 1D (Homo sapiens) (O15297 whole entry, looked up): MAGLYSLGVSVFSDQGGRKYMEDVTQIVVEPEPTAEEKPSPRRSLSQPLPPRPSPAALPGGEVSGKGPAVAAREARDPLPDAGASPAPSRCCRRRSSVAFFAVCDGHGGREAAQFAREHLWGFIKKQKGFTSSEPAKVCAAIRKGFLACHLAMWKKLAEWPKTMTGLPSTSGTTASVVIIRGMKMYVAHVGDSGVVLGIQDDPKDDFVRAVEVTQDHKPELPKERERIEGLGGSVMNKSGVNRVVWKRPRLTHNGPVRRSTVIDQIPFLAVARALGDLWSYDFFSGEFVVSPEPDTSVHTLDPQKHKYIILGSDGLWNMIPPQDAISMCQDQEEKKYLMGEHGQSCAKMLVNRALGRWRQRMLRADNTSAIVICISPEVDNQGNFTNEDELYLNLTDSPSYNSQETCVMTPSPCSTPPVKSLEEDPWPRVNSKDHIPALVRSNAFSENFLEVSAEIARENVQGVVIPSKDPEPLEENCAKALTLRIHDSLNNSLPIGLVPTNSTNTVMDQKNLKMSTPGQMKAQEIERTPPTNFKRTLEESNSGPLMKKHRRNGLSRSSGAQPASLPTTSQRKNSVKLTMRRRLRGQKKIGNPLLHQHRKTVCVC
# In short: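 Mass-spectrometric measurement of dephosphorylated peptide after a 5 min room-temperature reaction of 10 nM WIP1 with 2 uM phosphopeptide, following 1 h compound preincubation in 30 mM MgCl2 buffer.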
# [15] = target: Protein phosphatase 1D (Homo sapiens) (UniProt O15297); experiment: Rhodamine-PBP qHTS Assay for Modulators of WT P53-Induced Phosphatase 1 (WIP1) (AID 1347425); details: recombinant WIP1, Rhodamine-PBP phosphate fluorescence, real-time; series mostly up to 57.5 µM
# In short: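 Read-out: Rhodamine-PBP fluorescence (ex 525/em 598 nm) for released Pi, read each minute for 11 min after adding 10 uM VEPPL-pS-QETFS; signal taken as f1 minus pre-substrate f0. Enzyme 5 nM WIP1 with 1 hr room-temperature compound preincubation.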
# [16] = Primary qHTS for inhibitors of La Crosse Virus (LACV) - induced cell death in SH-SY5Y cells (AID 1508616); details: SH-SY5Y LACV cytopathicity rescue, ATP luminescence, 6 d; series mostly up to 4.29 µM
# In short: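 Cytopathicity rescue screen: compounds pinned onto SH-SY5Y cells, which are then infected with LACV (MOI 0.01) and held 6 days at 37C. Percent activity is scaled between infected DMSO control and uninfected DMSO control.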
smiles,measurement,setting,value
CC(C)(C)C(=O)CN1C(=O)[C@H](NC(=O)Nc2cccc(C(=O)O)c2)CN(C2CCCCC2)c2ccccc21,Potency,[1],inactive
same,Potency,[2],inactive
COc1ccc(Cl)c(Nc2nc3ccccc3nc2NS(=O)(=O)c2cccc(NC(=O)C(C)(C)N)c2)c1,Potency,[1],inactive
same,Potency,[2],inactive
COc1ccc(N(C)c2nc(C)nc3ccccc23)cc1,Potency,[1],inactive
same,Potency,[2],inactive
CCN1CCN(Cc2ccc(NC(=O)c3ccc(C)c(/C=C/c4cnc5[nH]ccc5c4OC)c3)cc2C(F)(F)F)CC1,Potency,[1],6.58 µM (active)
same,Potency,[2],inactive
C=C1C(=O)O[C@H]2[C@H]1CC/C(C)=C/CC[C@@]1(C)O[C@@H]21,Potency,[3],5.44 µM (active)
same,outcome,[4],inactive
same,Potency,[5],20.9 µM (active)
same,Potency,[6],15.3 µM (active)
same,Potency,[7],2.09 µM (active)
same,Potency,[8],1.72 µM (active)
same,Potency,[9],29.5 µM (active)
same,outcome,[10],inactive
same,Potency,[11],13.5 µM (active)
same,outcome,[12],inactive
same,Potency,[2],inactive
CC#CC(=O)N1CCC[C@H]1c1nc(-c2ccc(C(=O)Nc3ccccn3)cc2)c2c(N)nccn12,Potency,[1],inactive
same,Potency,[2],inactive
CCN1CCN(Cc2ccc(NC(=O)Nc3ccc(Oc4cc(NC)ncn4)cc3)cc2C(F)(F)F)CC1,Potency,[1],7.39 µM (active)
same,Potency,[2],inactive
O=C(O)c1c(O)c(-c2ccccc2)nc2ccccc12,outcome,[13],inactive
same,Potency,[14],inactive
same,outcome,[15],inactive
same,outcome,[16],inactive
same,Potency,[2],inactive
CCOCc1nc2c(N)nc3ccccc3c2n1CC(C)(C)O,Potency,[1],inactive
CCNCc1nc2c(N)nc3ccccc3c2n1CC(C)(C)O,Potency,[1],inactive
same,Potency,[2],inactive
Cc1[nH]nc(C(F)(F)F)c1Cc1sc2c(c1C(=O)N1C[C@](C)(O)CO1)c(=O)n(C)c(=O)n2C(C)C,Potency,[1],inactive
same,Potency,[2],inactive
